Test results taken from PubChem BioAssay AID1159569 (Broad Institute, 2015).
Potency and affinity values are given separately. Records with an inconclusive call do not appear. Entries that show only a call come without a potency. Active and inactive are the calls of the source. How the calls were made is not given here.

Experiment: HepG2 cell cytotoxicity, dose response, cytotoxicity control, plate reader, dry powder samples (AID 1159569)
Conditions: HepG2 cytotoxicity counterscreen; series mostly up to 50 µM

Compound | outcome
C[C@H]1CN([C@@H](C)CO)C(=O)Cc2cc(NC(=O)Nc3ccc(C(F)(F)F)cc3)ccc2O[C@@H]1CN(C)C(=O)Nc1ccc2c(c1)OCO2 | inactive
COc1ccccc1S(=O)(=O)N(C)C[C@H]1OCc2ccccc2-c2c(n(C)c3ccccc23)C(=O)N([C@@H](C)CO)C[C@@H]1C | inactive
Cc1nc(N2[C@H](CO)[C@H](c3ccccc3)[C@H]2CNCC2CCCC2)sc1C | inactive
C/C=C/c1ccccc1[C@H]1[C@@H](C#N)N(C(=O)NC2CCCC2)[C@H]1CO | inactive
CCCC#Cc1ccc2c(c1)O[C@H](CN(C)C(=O)Nc1ccc(OC)cc1)[C@H](C)CN([C@H](C)CO)S2(=O)=O | inactive
Cc1ccc(-c2ccccc2[C@H]2[C@@H](C#N)N(C(=O)c3cccc(F)c3)[C@H]2CO)cc1 | inactive
COc1ccc(-c2ccc([C@H]3[C@H](C#N)N(C(=O)c4cccc(F)c4)[C@H]3CO)cc2)cc1 | inactive
CN1c2ccc(C#Cc3cccnc3)cc2[C@H]2[C@H](CCN2S(=O)(=O)c2ccc(F)cc2)[C@H]1CO | inactive
C[C@H](CO)N1C[C@H](C)[C@H](CN(C)S(=O)(=O)c2ccc([N+](=O)[O-])cc2)OCc2ccccc2-c2c(n(C)c3ccccc23)C1=O | inactive
C[C@@H]1CN([C@@H](C)CO)C(=O)c2cccc(NC(=O)c3ccc(-c4nccs4)cc3)c2O[C@H]1CN(C)Cc1ccc(Cl)c(Cl)c1 | inactive
COc1ccc(S(=O)(=O)Nc2ccc3c(c2)CC(=O)N([C@H](C)CO)C[C@H](C)[C@H](CN(C)S(=O)(=O)c2ccc(C)cc2)O3)cc1 | inactive
